Experimental data from the supplement of paper PMC6089552.
Among all 3,200 compounds or so, about 300 (9.4%) showed activity. The sample as a whole holds a higher share of actives than the screen did.

Tested on: A673/TR/shEF
Assay: cell viability (LOESS-normalised, relative to median of negative controls) (log2 ratio); higher = more viable cells (less compound effect), active = hit call of the paper (over 3 MAD below the median)
Conditions: treatment time: 72 h
How it was run: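 For three days, A673/TR/shEF Ewing sarcoma cells in 384-well plates (1,500 per well) were treated with library compounds at two or more concentrations or with DMSO controls, after doxycycline had been added or withheld 24 h beforehand to induce EWS-FLI1 shRNA knockdown. Viability was read by CellTiter-Glo luminescence on an Envision reader. The data were LOESS-corrected per plate, divided by the median of negative controls and log2-transformed.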

[1] = 0.25 µM, library screen: screen1, EWS-FLI1 expression: high (no doxycycline)
[2] = 0.25 µM, library screen: screen1, EWS-FLI1 expression: low (doxycycline-induced shRNA knockdown)
[3] = 2.5 µM, library screen: screen1, EWS-FLI1 expression: high (no doxycycline)
[4] = 2.5 µM, library screen: screen1, EWS-FLI1 expression: low (doxycycline-induced shRNA knockdown)
[5] = 0.25 µM, library screen: screen2, EWS-FLI1 expression: high (no doxycycline)
[6] = 0.25 µM, library screen: screen2, EWS-FLI1 expression: low (doxycycline-induced shRNA knockdown)
[7] = 2.5 µM, library screen: screen2, EWS-FLI1 expression: high (no doxycycline)
[8] = 2.5 µM, library screen: screen2, EWS-FLI1 expression: low (doxycycline-induced shRNA knockdown)
[9] = 0.025 µM, library screen: screen2, EWS-FLI1 expression: high (no doxycycline)
[10] = 0.025 µM, library screen: screen2, EWS-FLI1 expression: low (doxycycline-induced shRNA knockdown)
[11] = 25 µM, library screen: screen2, EWS-FLI1 expression: high (no doxycycline)
[12] = 25 µM, library screen: screen2, EWS-FLI1 expression: low (doxycycline-induced shRNA knockdown)
[13] = 0.103 µM, library screen: screen3, EWS-FLI1 expression: high (no doxycycline)
[14] = 0.103 µM, library screen: screen3, EWS-FLI1 expression: low (doxycycline-induced shRNA knockdown)
[15] = 0.308 µM, library screen: screen3, EWS-FLI1 expression: high (no doxycycline)
[16] = 0.308 µM, library screen: screen3, EWS-FLI1 expression: low (doxycycline-induced shRNA knockdown)
[17] = 0.926 µM, library screen: screen3, EWS-FLI1 expression: high (no doxycycline)
[18] = 0.926 µM, library screen: screen3, EWS-FLI1 expression: low (doxycycline-induced shRNA knockdown)
[19] = 2.8 µM, library screen: screen3, EWS-FLI1 expression: high (no doxycycline)
[20] = 2.8 µM, library screen: screen3, EWS-FLI1 expression: low (doxycycline-induced shRNA knockdown)
[21] = 8.3 µM, library screen: screen3, EWS-FLI1 expression: high (no doxycycline)
[22] = 8.3 µM, library screen: screen3, EWS-FLI1 expression: low (doxycycline-induced shRNA knockdown)
[23] = 25 µM, library screen: screen3, EWS-FLI1 expression: high (no doxycycline)
[24] = 25 µM, library screen: screen3, EWS-FLI1 expression: low (doxycycline-induced shRNA knockdown)

Measured: cell viability (log2)

CC(N)Cc1ccc(O)cc1 (centres undefined)
inactive: [1] 0.0594 | [2] 0.0957 | [3] 0.092 | [4] 0.0198

COC[C@H]1OC(=O)c2coc3c2[C@@]1(C)C1=C(C3=O)[C@@H]2CCC(=O)[C@@]2(C)C[C@H]1OC(C)=O
inactive: 0.025 µM, library screen: screen1, EWS-FLI1 expression: high (no doxycycline) 0.254 | 0.025 µM, library screen: screen1, EWS-FLI1 expression: low (doxycycline-induced shRNA knockdown) 0.0235 | [1] 0.137 | [2] -0.0412 | [5] 0.179 | [6] 0.0105 | [4] -0.0837 | [7] -0.0237 | [8] 0.0148
active: [3] -0.356 | 25 µM, library screen: screen1, EWS-FLI1 expression: high (no doxycycline) -0.711 | 25 µM, library screen: screen1, EWS-FLI1 expression: low (doxycycline-induced shRNA knockdown) -0.309

CCCN1CCC[C@@H](c2cccc(C#N)c2)C1
inactive: [5] 0.21 | [6] 0.0529 | [7] 0.222 | [8] 0.141

CC1(C)C2C[C@@H](O)[C@]3(C)C(CC[C@@]4(C)[C@H](c5ccoc5)CC5OC543)[C@@]2(C)[C@@H](O)C[C@H]1O (some centres undefined)
inactive: [1] 0.0938 | [2] 0.113 | [3] 0.107 | [4] 0.116

CCCN(CCC)c1c([N+](=O)[O-])cc(C(F)(F)F)cc1[N+](=O)[O-]
inactive: [1] -0.0384 | [2] 0.0507 | [3] 0.104 | [4] 0.107

CCOC(=O)NC1=C(N2CC2)C(=O)C(NC(=O)OCC)=C(N2CC2)C1=O
active: [11] -3.5 | [12] -0.288
inactive: [9] -0.0137 | [10] -0.0126 | [1] 0.102 | [2] 0.0213 | [5] 0.153 | [6] -0.00616 | [3] 0.0672 | [4] 0.107 | [7] -0.0475 | [8] 0.0995

CCC(C)[C@H]1O[C@]2(C=C[C@@H]1C)C[C@@H]1C[C@@H](C/C=C(\C)[C@@H](O[C@H]3C[C@H](OC)[C@@H](O[C@H]4C[C@H](OC)[C@@H](O)[C@H](C)O4)[C@H](C)O3)[C@@H](C)/C=C/C=C3\CO[C@@H]4[C@H](O)C(C)=C[C@@H](C(=O)O1)[C@]34O)O2.CO[C@H]1C[C@H](O[C@H]2[C@H](C)O[C@@H](O[C@@H]3/C(C)=C/C[C@@H]4C[C@@H](C[C@]5(C=C[C@H](C)[C@@H](C(C)C)O5)O4)OC(=O)[C@@H]4C=C(C)[C@@H](O)[C@H]5OC/C(=C\C=C\[C@@H]3C)[C@]54O)C[C@@H]2OC)O[C@@H](C)[C@@H]1O (some centres undefined)
inactive: [1] 0.0422 | [2] 0.0818 | [3] 0.0639 | [4] 0.0892

Cn1cc(C2=C(c3cn(C4CCN(Cc5ccccn5)CC4)c4ccccc34)C(=O)NC2=O)c2ccccc21
inactive: [13] -0.105 | [14] -0.0101 | [15] -0.0168 | [16] 0.054 | [17] -0.0718 | [18] 0.0485 | [19] -0.024 | [20] -0.0681 | [21] 0.0419 | [22] 0.0589 | [23] -0.03 | [24] 0.0493

C=CCN1CCC23c4c5ccc(O)c4O[C@@H]2/C(=N/NC(=O)c2ccccc2)CCC3(O)[C@H]1C5 (some centres undefined)
inactive: [5] 0.0804 | [6] 0.0684 | [7] 0.0878 | [8] 0.0887

C[C@H]1CCC/C=C/[C@@H]2C[C@H](O)C[C@H]2[C@H](O)/C=C/C(=O)O1
active: [5] -0.127 | [6] -0.561 | [7] -3.76 | [8] -3.56

CN1[C@@H]2CC[C@H]1CC(OC(=O)C(CO)c1ccccc1)C2 (some centres undefined)
inactive: [13] -0.0138 | [14] 0.0399 | [1] 0.0603 | [2] 0.0968 | [15] -0.021 | [16] -0.00749 | [17] -0.0329 | [18] 0.092 | [3] 0.15 | [4] 0.157 | [19] -0.023 | [20] -0.00135 | [21] -0.0414 | [22] -0.0331 | [23] -0.025 | [24] 0.0734

NCCc1ccc(S(=O)(=O)F)cc1
inactive: [6] 0.067 | [7] -0.0377 | [8] 0.0161
active: [5] -0.0889

NCCc1ccc(O)cc1
inactive: [1] 0.0239 | [2] 0.0662 | [5] 0.157 | [6] 0.123 | [3] 0.134 | [4] 0.0729 | [7] 0.116 | [8] 0.0531

COc1cc(CCN)ccc1O
inactive: [5] 0.212 | [6] 0.0815 | [7] 0.12 | [8] 0.0385

COc1cc([C@@H]2c3cc4c(cc3[C@H](O)[C@H]3COC(=O)[C@@H]23)OCO4)cc(OC)c1OC
active: [3] -2.1 | [4] -0.572
inactive: [1] 0.0302 | [2] 0.00961

COc1cc([C@@H]2c3cc4c(c(O)c3C[C@H]3COC(=O)[C@@H]32)OCO4)cc(OC)c1OC
inactive: [1] 0.0843 | [2] 0.0231
active: [3] -3 | [4] -0.852

COc1ccc2c(c1O)-c1c3c(cc4c1[C@H](C2)N(C)CC4)OCO3
inactive: [5] 0.104 | [6] 0.0658 | [7] 0.0733 | [8] 0.132

COc1ccc2c(c1OC)C(=O)O[C@H]2[C@@H]1c2cc3c(cc2CCN1C)OCO3
inactive: [5] 0.0965 | [6] 0.0835 | [7] 0.18 | [8] 0.113

COc1cc([C@@H]2c3cc4c(cc3[C@H](OC(C)=O)[C@H]3COC(=O)[C@H]23)OCO4)cc(OC)c1OC
active: [1] -3.77 | [2] -0.983 | [3] -3.58 | [4] -1.13

COc1cc([C@@H]2c3cc4c(cc3[C@H](O)[C@H]3COC(=O)[C@H]23)OCO4)cc(OC)c1OC
active: [1] -3.56 | [2] -1.09 | [3] -4.23 | [4] -0.986 | [7] -1.33 | [8] -0.175 | [11] -2.9 | [12] -0.496
inactive: [9] 0.106 | [10] 0.109 | [5] 0.0134 | [6] 0.0379

COc1ccc2c(c1OC)C(=O)O[C@H]2[C@H]1c2cc3c(cc2CCN1C)OCO3
inactive: [1] 0.11 | [2] 0.0969 | [3] -0.0012 | [4] 0.0503

CCCN(CCC)[C@@H]1CCc2c(F)ccc(O)c2C1
inactive: [5] 0.13 | [6] 0.0763 | [7] 0.181 | [8] 0.101

O=C1NCN(c2ccccc2)C12CCN(CC1COc3ccccc3O1)CC2 (centres undefined)
inactive: [5] 0.177 | [6] 0.0806 | [7] 0.104 | [8] 0.0692

C/C=C(\C)C(=O)O[C@H]1C[C@@H](OC(C)=O)[C@@]2(C(=O)OC)CO[C@H]3[C@@H](O)[C@@](C)([C@]45O[C@@]4(C)[C@H]4C[C@@H]5O[C@@H]5OC=C[C@@]54O)[C@H]4[C@]1(CO[C@]4(O)C(=O)OC)[C@@H]32
inactive: [1] 0.103 | [2] 0.0233 | [3] 0.139 | [4] -0.02

Cc1cccc(C)c1NC(=O)CN1CCCC1=O
inactive: [13] 0.119 | [14] -0.000586 | [15] 0.107 | [16] 0.118 | [17] 0.135 | [18] 0.0891 | [19] 0.156 | [20] 0.0751 | [21] 0.15 | [22] 0.0489 | [23] 0.154 | [24] 0.0876

O=c1ccc2cc(O[C@@H]3OC(CO)[C@@H](O)C(O)C3O)c(O)cc2o1 (some centres undefined)
inactive: [1] 0.0986 | [2] -0.0879 | [3] 0.201 | [4] 0.107

CC(C)N(C(=O)SCC(Cl)=C(Cl)Cl)C(C)C
inactive: [1] 0.0806 | [2] 0.0889 | [3] -0.00898 | [4] 0.0996

CC1=C2C[C@H]3[C@@H](CC=C4C[C@@H](O)CC[C@@]43C)[C@@H]2CC[C@]12O[C@@H]1C[C@H](C)CN[C@H]1[C@H]2C
inactive: [13] 0.00521 | [14] 0.0036 | [15] 0.012 | [16] 0.0389 | [17] -0.00313 | [18] 0.0472 | [19] 0.0157 | [20] 0.0183 | [21] -0.0322 | [22] 0.102 | [23] -0.00963 | [24] 0.053

Cc1cccc(CN2CCN(Cc3ccc(F)cc3)CC2)c1
inactive: [1] 0.0688 | [2] 0.0518 | [3] 0.143 | [4] 0.0989

C[C@H]1OC[C@@H](C[N+](C)(C)C)O1
inactive: [5] 0.185 | [6] 0.123 | [7] 0.146 | [8] 0.0964

C[C@H]1O[C@@H](C[N+](C)(C)C)CS1
inactive: [5] 0.209 | [6] 0.0237 | [7] -0.0233 | [8] 0.035

O=C(OC1CC2CCC(C1)[N+]21CCCC1)C(O)(c1ccccc1)c1ccccc1 (centres undefined)
inactive: [13] 0.0271 | [14] 0.0529 | [15] 0.0379 | [16] 0.0384 | [17] -0.0177 | [18] 0.0427 | [19] 0.0921 | [20] 0.0957 | [21] 0.022 | [22] 0.0679 | [23] 0.0665 | [24] 0.0295

C=C1[C@H]2CCC3[C@@](CC[C@@H]4[C@H](C(=O)O)C[C@@H](O[C@H]5O[C@H](CO)[C@@H](OS(=O)(=O)O)[C@H](OS(=O)(=O)O)[C@H]5OC(=O)CC(C)C)C[C@@]34C)(C2)[C@H]1O (some centres undefined)
inactive: [1] 0.138 | [2] 0.098 | [3] 0.0683 | [4] 0.0267
